Only some compounds are listed: those with a hit (about 1.9% of all), similar ones and a draw of the others.
eIF4H inh: inhibitors of RNA binding by human eIF4H; eIF4H fluorescence polarization binding assay; inhibition, % at 35 µM; hit rate 0.94% among 290,000; Q15056;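 further: calls also rest on retests at 20 µM and on dose response follow-up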
PABP FP inh: blocks human PABP binding to poly(A) RNA; hit rate 1% among 290,000; fluorescence polarization; AID 2014; calls only at 35 µM; P11940;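 further: calls also rest on retests at 20 µM and on dose response follow-up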
MLLE-PAM2 inh: blocks PAM2 peptide binding to the PABP1 MLLE domain | GST-MLLE / FITC-PAM2 fluorescence polarization | inhibition, % at 20 µM | hit rate 0.36% among 360,000 | AID 588489; in the data active means inhibition above about 35%, passing the limit was not always enough
eIF4E-4G inh: blocks eIF4E binding to eIF4G; TR-FRET eIF4E-eIF4GI(517-606) binding, 2 h; inhibition, % at 21.7 µM; AID 782; hit rate 0.37% among 220,000;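 active means inhibition above about 30%, limit read from the data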
14-3-3 Bad inh: disrupts binding of bovine 14-3-3 zeta to phospho-Bad peptide. P63103. TR-FRET 14-3-3zeta/Dy647-pBad peptide displacement, 1 h. inhibition, % at 21.7 µM. hit rate 0.71% among 220,000. AID 781;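 active means inhibition above about 70%, limit read from the data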
Target sequence (P63103 whole entry, looked up): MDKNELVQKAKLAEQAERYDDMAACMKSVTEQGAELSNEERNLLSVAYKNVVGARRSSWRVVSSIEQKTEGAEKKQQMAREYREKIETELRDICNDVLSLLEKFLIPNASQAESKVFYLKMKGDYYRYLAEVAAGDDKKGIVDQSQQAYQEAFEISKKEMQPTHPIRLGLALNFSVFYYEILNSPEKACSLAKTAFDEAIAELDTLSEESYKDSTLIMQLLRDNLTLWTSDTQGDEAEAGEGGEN
Hits are given with their value; . = inactive; ? = inconclusive; / = no result given; + = active, no number; [ ] = another dose, or the depositor's remark. Unless noted, how the calls were made is not given here.

SMILES | eIF4H inh | PABP FP inh | MLLE-PAM2 inh | eIF4E-4G inh | 14-3-3 Bad inh
O=C(CCNC(=O)c1ccc([N+](=O)[O-])cc1)Nc1ccc(F)cc1F | . | . | . | / | /
COc1ccccc1NC(=O)CSc1nnnn1-c1ccc(F)cc1 | . | . | . | / | /
CCCN(CCO)Cc1ccc(Br)cc1 | . | . | . | . | 84
CN(C)c1ccc(/C=C(\C#N)C(=O)c2ccccc2)cc1 | ? | ? | . | . | .
CC1CCCCN1CC(=O)Nc1sccc1C#N (centres undefined) | 75.0 | + | . | . | .
CC(C)N1CC2=C(OC(N)=C(C#N)C2c2cccnc2)/C(=C/c2cccnc2)C1 (centres undefined) | 88 | + | . | . | .
CSc1nc(N(CCO)CCO)c2sc3nc(-c4ccco4)c4c(c3c2n1)CCC4 | 89.3 | + | . | . | .
COc1ccc(/C=C/C(=O)OCC(=O)Nc2cc(S(=O)(=O)N(C)C)ccc2Cl)cc1 | . | . | . | . | .
O=C(CNC(=O)Cc1ccccc1)N=Nc1c(O)[nH]c2ccccc12 | . | . | . | / | /
CCc1ccc(C(=O)Nc2cc(S(=O)(=O)N3CCOCC3)ccc2N2CCOCC2)cc1 | / | / | . | / | /
CC(C)CC(NC(=O)OC(C)(C)C)C(=O)NCc1ccccc1 (centres undefined) | . | . | . | . | .
CCOC(=O)c1c(C)[nH]c(C(=O)CN2CCN(CC)CC2)c1C | . | . | . | 54.2 | .
O=C(CCN1CCN(c2ccccc2)CC1)N/N=C/c1ccc(O)c(O)c1O | . | + | . | . | .
COCCn1nnnc1C(c1ccc(Cl)cc1)N1CCSCC1 (centres undefined) | . | . | . | . | 75
Oc1cc(CNC2CCCCC2)c(O)cc1CNC1CCCCC1 | / | / | 52.6 | / | /
O=C(Cc1csc(N2CCOCC2)n1)N/N=C/c1ccc(O)c(O)c1O | . | + | . | . | .
Cc1noc(C)c1C(=O)N1CCCC(C)(C(=O)NS(=O)(=O)C2CC2)C1 (centres undefined) | / | / | . | / | /
COc1cc(OC)c(NC(=O)c2ccc3c(SCC(=O)O)c4c(nc3c2)CCCC4)cc1Cl | 80.8 | + | . | . | .
CN(C)CCCNCCCNC(=O)c1ccco1 | 33.2 | + | . | . | .
CCOC(=O)c1sc2nc3c(SCCC#N)cc(C(=O)c4cc(F)ccc4O)cn3c(=O)c2c1C | . | . | . | . | .
CC(C)(C)C1CCC(=O)N(CCOc2ccccc2)CC1 (centres undefined) | . | . | . | / | /
O=C(N/N=C/c1cc2c(c([N+](=O)[O-])c1)OCO2)c1ccncc1 | . | . | . | / | /
CCN1CCN(CCOc2ccc(Br)cc2C)CC1 | . | . | . | . | 89
O=S(=O)(c1ccc(Cl)cc1)N1CCCc2ccccc21 | . | . | . | / | /
CN(C)CCCNCCCCNC(=O)/C=N/O | . | + | . | . | .
SMILES | eIF4H inh | PABP FP inh | MLLE-PAM2 inh | eIF4E-4G inh | 14-3-3 Bad inh
Cc1nnc2ccc(-c3ccc(NC(=O)c4ccco4)cc3)nn12 | 74.1 | . | . | . | .
COc1ccc(CNC(=O)c2cn(Cc3ccccc3OC)c(=O)s2)cc1 | / | / | . | / | /
CCCCc1c(C)nc2ccccc2c1SCCC(=O)O | 9.8 | . | . | . | .
O=C(CCC(=O)c1ccc(Cl)cc1)NCc1ccccc1 | / | / | . | / | /
Cc1c(C(C)(C)C)c(C=S)n2ccccc12 | 77 | + | . | . | .
CC1CCCCN1CC(=O)Nc1sc2c(c1C#N)CCC2 (centres undefined) | 69.3 | + | . | . | .
CC(NC(=O)CNC(=O)c1ccccc1F)c1ccc(-n2ccnc2)cc1 (centres undefined) | / | / | . | / | /
COC(=O)/C=C(\C)N=Nc1c(O)[nH]c2ccccc12 | 8.6 | + | . | . | .
CCC(C(=O)O)N1C(=O)/C(=C/c2cccn2C)SC1=S (centres undefined) | ? | . | . | . | .
Cc1ccc(C)c(S(=O)(=O)N2CCN(CC(=O)N3CCc4ccccc4C3)CC2)c1 | . | . | . | . | 86[fluorescence artefact?]
C#CCOCCOCCOCCNc1nc(N2CCN(C(=O)Cn3cc(CCCCN)nn3)CC2)nc(N2CCN(C(=O)[C@H](C)n3cc(CCCN=C(N)N)nn3)CC2)n1 | . | . | / | . | 80
NNc1nc2sc3c(c2c(=O)[nH]1)CCc1ccccc1-3 | 101 | + | . | . | .
N#CCSc1nnc(CNc2cccc(Cl)c2)o1 | . | . | . | / | /
